Assay outcomes as filed in PubChem BioAssay.
Tg IFNy HTS – T. gondii growth inhibition under IFN-gamma. Toxoplasma gondii growth in IFN-gamma-treated host cells; stronger effect = lower value. activity change, negative = inhibition, % (no concentration beside the values). 69,000 tested, 3.8% active; in the data active = activity change below about -70%, passing the limit was not always enough;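 note: host cells are HeLa cells infected with Toxoplasma gondii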
Starred values were filed as active, the others as inactive; i = inactive; ! = a repeat was not active. The full list was thinned out, with hits kept by preference.

SMILES	Tg IFNy HTS
CC(C)C[C@@H](C=O)NC(=O)[C@H](CC(C)C)NC(=O)[C@H](CC(C)C)NC(=O)OCc1ccccc1	-81.5*
CCOC(=O)c1[nH]ncc1[C@@H]1C[C@H]2CN(Cc3ccccc3OC)C(=O)[C@]23CCCN13	-19.1
N#CCCN(Cc1cccs1)S(=O)(=O)c1ccc2c(c1)CCO2	-90.6*
Cc1ccc(NC(=O)Nc2ccc3c(c2)C(=O)N(C)[C@@H]2CC[C@@H](CC(=O)NCC(F)(F)F)O[C@@H]2CO3)cc1	-31.0
Nc1c(C(=O)O)sc2nc(-c3ccccc3)cc(C(F)(F)F)c12	93.2
C[C@H]1CCCCO[C@@H](CN(C)C(=O)NC2CCCCC2)[C@@H](C)CN([C@@H](C)CO)C(=O)c2cc(N(C)C)ccc2O1	160.4
CC(=O)CCc1c(C)c2cccc(C)c2[nH]c1=O	25.3
Cc1ccc2[nH]c3c(c2c1)CCNC3=O	-93.5*
Cc1cc(C)n2nc(C(=O)N3CCCC4(C3)C(=O)Nc3ccccc34)cc2n1 (stereo not given)	-24.5
COc1cccc(-c2nc3c(s2)CN(C(=O)Nc2ccc(OC)c(OC)c2)CC3)c1	19.0
Cc1oc(-c2ccc(C(=O)NC3CCCCCC3)cc2)nc1CN1CCc2ccccc21	-93.0*
Cc1cnn(Cc2nc(-c3ccc(NC(=O)c4ccc(C(F)(F)F)cc4)cc3)oc2C)c1	-63.4
COc1ccc(NC(=O)N2CCN(Cc3nc(-c4cccc(Cl)c4)oc3C)CC2)cc1OC	-0.7
COc1ccc2c(c1)NC1(CCN(C(=O)c3ccc(Br)o3)CC1)c1cccn1-2	-78.6*
O=c1ncn(Cc2ccccn2)cc1-c1ccccc1	43.7
Cc1nnc(-c2ccc(C(C)N3CCCCC3)cc2)s1 (stereo not given)	0.7
O=C(NC(=S)SCc1ccccc1)c1ccc(C(F)(F)F)cc1	-9.6
Cc1ccccc1C1CC(=O)c2cnc3[nH]n(-c4ccccc4)c(=O)c3c2C1 (stereo not given)	-90.9*
COCC1c2nnn(CC3CC3)c2CCN1C(=O)C1CCOCC1 (stereo not given)	-8.7
CC(C)(C)C(=O)Nc1cc(C(F)(F)F)ccc1N1CCC(C(F)(F)F)CC1	-97.1*
Cc1cccc(S(=O)(=O)N2CCc3c(CNc4ncccn4)nn(C)c3C2)c1	2.4
C[C@H](NC(=O)OC(C)(C)C)C(=O)NCC1CCC(C(=O)O)CC1 (stereo not given in full)	-0.9
Cc1ccc(NC(=O)c2c(O)c3cccnc3n(-c3ccc(F)cc3)c2=O)cc1F	88.9
O=S(=O)(C1CC1)N1CCCn2nnc(COCCO)c2C1	-2.5
COCCN1C(=O)C(c2ccccc2)CC12CCN(Cc1nccs1)CC2 (stereo not given)	69.9
SMILES	Tg IFNy HTS
COc1cccc(NC2COC3(CCN(Cc4ccc(Cl)c(F)c4)CC3)C2)c1 (stereo not given)	92.5
COc1ccc(C(C)=O)cc1CSc1nc2ccc(C(F)(F)F)cc2[nH]1	-51.6
O=C(c1cccs1)N1CCC[C@@]2(C(=O)N3CCOCC3)CN(c3ncccn3)C[C@H]2C1	4.5
CCC1C=CCC2C(=O)N(CC(=O)Nc3ccc(Cl)c(Cl)c3)C(=O)C12 (stereo not given)	-36.7
Cc1occc1C(=O)N1CCC2(CC(Nc3ncccc3F)CO2)C1 (stereo not given)	7.2
O=C(NCCc1csc(-c2cccc(F)c2)n1)C(=O)Nc1cc(F)ccc1F	-25.7
Cc1ccc(-c2nc(Cn3nnc(-c4nc(-c5ccc(OC(C)C)cc5)no4)c3C)c(C)o2)cc1	-38.5
O=C1CCc2cc(S(=O)(=O)Nc3cccc4c3CCCC4)cc3c2N1CC3	-113.7*
CC[C@@H](C(=O)O)C1CC[C@H](C)C([C@@H](C)[C@H](O)[C@H](C)C(=O)[C@H](CC)C2O[C@]3(C=C[C@@H](O)[C@]4(CC[C@@](C)(C5CC[C@](O)(CC)[C@H](C)O5)O4)O3)[C@H](C)C[C@@H]2C)O1 (stereo not given in full)	-78.8*!
COc1ccc(OC)c(CNc2nc(-c3nnc(-c4ccc(C)cc4)o3)nc3ccccc23)c1	-42.4
COc1ccc(NC(=O)N(C)C[C@@H]2Oc3ccc(NC(=O)Nc4cccc5ccccc45)cc3CC(=O)N([C@@H](C)CO)C[C@@H]2C)cc1	-37.2
COC1C2CCC1N(S(=O)(=O)c1ccccc1)CCO2 (stereo not given)	-59.6
CCC(=O)N1CCC2(CC1)NC(=O)N(C1CCCN(C(=O)COc3ccccc3)C1)C2=O (stereo not given)	19.9
CC1=C(C(=O)NCCCN2CCCC(C)C2)C2(CCN(S(C)(=O)=O)CC2)OC1=O (stereo not given)	20.7
Clc1ccc(OCc2nnc(SCc3nnc(-c4ccccc4)o3)o2)c(Cl)c1	-26.3
Cc1ccc(-c2noc(-c3nnn(Cc4nc(-c5ccc(C)cc5)oc4C)c3C)n2)cc1	-20.0
Cc1ccc(-c2nc(C)c(CCNC(=O)C(=O)Nc3ccc4c(c3)OCCO4)s2)cc1	-37.5
Cc1nccn1CCN(C)c1nc(C(C)(C)C)nc2c1cnn2C	-11.6
COCCN1CCC(C(=O)N(C)Cc2nc3ccccc3s2)C1 (stereo not given)	0.4
COc1cccc(CNC(=O)Cn2c(=O)ccc3cc(S(=O)(=O)N4CCC(C)CC4)ccc32)c1	-80.1*
CCCCOC(=O)c1ccc(NC(=O)Nc2ccc(Cl)c(Cl)c2)cc1	-61.6
CC1(CCC#N)N=C(SCCC#N)N(c2ccccc2)C1=O (stereo not given)	-74.4*
O=C1CCCN1CC1CN(CC2CCOC2)Cc2nccn2C1 (stereo not given)	0.1
COc1ccc(Cl)cc1NC(=O)COc1nc(C)nc2ccccc12	-14.6
O[C@@H]1CN(c2ncccc2Cl)CC[C@H]1N1CCN(c2ccccn2)CC1	-11.2
SMILES	Tg IFNy HTS
C/C=C/c1ccc([C@@H]2[C@@H](CO)N(CCC(F)(F)F)C23CN(C(=O)CC2CC2)C3)cc1	108.4
CSc1ccc(C2c3[nH]c4ccccc4c3CCN2C(=O)Cc2cccs2)cc1 (stereo not given)	-69.1
Cc1nn(-c2ccccc2)c2c1c(=O)n(C)c1ccccc21	-41.2
COc1ccc(-c2ccc(N)nc2)c(C)c1	5.5
C[C@@H]1CN([C@@H](C)CO)C(=O)CCCn2cc(nn2)CO[C@H]1CN(C)C(=O)CCC(F)(F)F	237.7
Cc1cccc(Nc2nc(C(=O)NCc3ccccc3Cl)nc3ccccc23)c1	-58.9
O=c1[nH]c2ccc(Cl)cc2c(-c2ccccc2)c1C1=NNC(c2ccco2)C1 (stereo not given)	401.9
Cc1cc(N2CCN(CC(=O)N(C)C3CCS(=O)(=O)C3)CC2)nc2ccccc12 (stereo not given)	1.3
CNC(=O)[C@@H]1C[C@H](N)CN1S(=O)(=O)N1CCCCC1	-40.6
CCCNC(=O)c1ccc(-c2nc(CN3CCc4ccccc43)c(C)o2)cc1	4.0
Cc1ccc(NC(=O)Nc2ccc(OCc3ccccc3)cc2)cc1NS(C)(=O)=O	-46.2
O=C(NC1CCSC1=O)c1sc2ccccc2c1Cl (stereo not given)	28.6
Cc1ccc(-c2coc(-c3ccc(NC(=O)Cc4cccs4)cc3)n2)c(C)c1	6.7
CC1CCN(C(=O)c2cc3ccccc3s2)CC1	19.1
CN(C)CCN(Cc1cccs1)S(=O)(=O)c1ccc2[nH]c(=O)ccc2c1	360.9
Cc1[nH]ncc1-c1nsc(Nc2ccccc2)n1	i
COc1ccc(-c2nnc(-c3nc(NCc4cccc(C)c4)c4ccccc4n3)o2)cc1	-47.8
O=C(O)c1c2ccccc2nc2ccccc12	-74.7*
COc1ccc(C2CC(=O)c3cnn(-c4nc5ccccc5s4)c3C2)cc1 (stereo not given)	62.1
Cc1nc(CN(C)Cc2csc(-c3ccccc3)n2)co1	137.2
Nc1cc(N)nc(SCc2ccccc2)n1	172.2
COC(=O)c1sccc1OCc1ncc(C(F)(F)F)cc1Cl	15.0
Cc1ccc(CN2C[C@H]3COC[C@@]3(COCC3CC3)C2)o1	2.5
Cc1oc(-c2cccc(Cl)c2)nc1CN1CCN(C(=O)Nc2ccccc2C(F)(F)F)CC1	-1.0
Cc1cccc(Nc2nc(C(=O)NC3CCCCCCC3)nc3ccccc23)c1	-83.4*
O=c1ccc2cc(S(=O)(=O)N3CCCC3)ccc2[nH]1	i
Cc1ccc(C2c3[nH]c4ccccc4c3CCN2C(=O)c2ccccc2F)cc1 (stereo not given)	-130.5*
CSc1ccc2c(c1)N(CCC1CCCCN1C)c1ccccc1S2 (stereo not given)	-95.3*!
